From PubChem
JMJD2A Tudor inh = qHTS Assay for Inhibitors of JMJD2A-Tudor Domain | Lysine-specific demethylase 4A (Homo sapiens), O75164 | AlphaScreen JMJD2A-Tudor / H3K4me3 peptide binding | Potency, µM (series often up to 114 µM), for inactives: at the top dose activity change, negative = inhibition, actives largely listed as inhibitors | 390,000 compounds, 4.4% hits | AID 504339, 2011; further: potency means the concentration at half of the fitted maximal effect; on the % scale 0 is the no-effect control and ±100 the full control effect; nearly all actives have a fitted effect of over 50% in size
PLK1 PBD inh = qHTS for Inhibitors of PLK1-PDB (polo-like kinase 1 - polo-box domain): Primary Screen. Serine/threonine-protein kinase PLK1 (Homo sapiens), P53350. Plk1 PBD binding of FITC phosphopeptide, fluorescence polarization. Potency, µM, for the others: max response, negative = inhibition, most hits filed as inhibitors. 360,000 compounds, 2.8% hits; further: potency means the concentration at half of the fitted maximal effect; series mostly up to about 57 µM; on the % scale 0 is the no-effect control and ±100 the full control effect; nearly all actives have a fitted effect of over 65% in size
HP1b binding inh = HTS for Inhibitors of HP1-beta Chromodomain Interactions with Methylated Histone Tails. Chromobox protein homolog 1 (Homo sapiens), P83916. AlphaScreen HP1-beta / biotin-H3K9me3 peptide binding. Potency, µM (titrated, usually from 114 µM), for the others: at the top dose activity change, negative = inhibition, hits mostly inhibitors. 390,000 compounds, 0.56% hits. AID 540317, 2011; further: potency means the concentration at half of the fitted maximal effect; nearly all actives have a fitted effect of over 70% in size
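Compound inhibition of the preformed complex between 50 nM HP1-beta and 50 nM biotinylated H3K9me3 peptide was read by AlphaScreen. Buffer was PBS pH 7.4 with 0.01% Tween-20. Incubations ran 30 min at room temperature, with 10 ug/mL donor/acceptor beads.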
BAZ2B inh = qHTS Assay for Inhibitors of BAZ2B | AlphaScreen BAZ2B-H3K14Ac peptide displacement | Potency, µM (highest dose often 114 µM), for inactives: at the top dose activity change, negative = inhibition, usual class: inhibitors | 360,000 compounds, 4.4% hits | AID 504333, 2011; further: potency means the concentration at half of the fitted maximal effect; on the % scale 0 is the no-effect control and ±100 the full control effect; nearly all actives have a fitted effect of over 60% in size
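Multi-concentration screen (max 110 uM) measuring displacement of acetylated histone H3 peptide from BAZ2B by AlphaScreen, using 50 nM protein, 50 nM peptide and 10 ug/mL streptavidin donor plus Ni-chelate acceptor beads.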
PI5P4K alpha inh = qHTS for Inhibitors of phosphatidylinositol 5-phosphate 4-kinase (PI5P4K); Phosphatidylinositol 5-phosphate 4-kinase type-2 alpha (Homo sapiens), P48426; PI5P4Kalpha enzyme, ADP-Glo luminescence, 60 min; stronger effect = lower value; max response, %; 330,000 compounds, 1.2% hits; AID 652105, 2013; active means max response of -50% or lower; inconclusive means between -30% and -50%; inactive means -30% or higher; further: value at the top dose of about 77 µM; on the % scale 0 is the no-effect control and ±100 the full control effect
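ADP-Glo luminescence end-point read after a 60 min room-temperature kinase reaction of PI5P4Kalpha plus substrate, initiated with ATP at 5 microM final. Buffer: 0.038 M HEPES pH 7.4, EGTA, 0.1% CHAPS, 5% DMSO.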
G9a block = qHTS Assay for Inhibitors of Histone Lysine Methyltransferase G9a. Histone-lysine N-methyltransferase EHMT2 (Homo sapiens), Q96KQ7. Potency, µM (top dose mostly 102 µM), for inactives: top-dose activity, negative = inhibition, most hits filed as inhibitors. AID 504332, 2011. 350,000 compounds, 8.8% hits. G9a H3K9 monomethylation, AlphaScreen, 2 h; further: potency means the concentration at half of the fitted maximal effect; on the % scale 0 is the no-effect control and ±100 the full control effect; nearly all actives have a fitted effect of over 75% in size
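Enzyme 20 nM + cpd, 15 min RT; add b-H3K9 pep 500 nM / SAM 20 uM; 2 h RT; anti-H3K9me1 Ab 0.5 ug/mL + SA donor / anti-rabbit acceptor beads 20 ug/mL each, 10 min; AlphaScreen read.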
An asterisk follows results filed as active; ? = inconclusive; / = no result given; ! = a repeat was not active; [ ] = dose if it differs, or a comment. In the library only some 12% were active in any assay of this set; here they are far more common. Unless noted, the call rests on the fitted dose curve; in most records, active means well fitted curve in the direction sought with a large enough effect; inconclusive means small, poorly fitted or top-dose-only effect, or another doubt; inactive means no such curve, though single readings can be large; an effect the other way counts as inactive or inconclusive.

SMILES	JMJD2A Tudor inh	PLK1 PBD inh	HP1b binding inh	BAZ2B inh	PI5P4K alpha inh	G9a block
COc1ccc(N2CCN(Cc3nc(N)nc(Nc4ccccc4OC)n3)CC2)cc1	56µM*	-3%	-15%	28µM*	0	40µM*
COc1ccccc1NC(=O)Cn1c(=O)n(CCC(=O)NCC2CCCO2)c(=O)c2cc(OC)c(OC)cc21 (stereo not given)	-9%	/	30%	3%	/	-5%[59 µM]
Cc1ccccc1CN1C[C@@H]2C[C@@H](c3cnc(N4CCOCC4)s3)N3CCC[C@@]23C1=O	-20%	-12%	13%	-29%	2	35µM*
COc1ccc(-n2cc(-c3ccc4c(c3)OCO4)n(CC(=O)Nc3cc(Cl)ccc3C)c2=O)cc1	-20%	/	4%	89µM*	/	?
Nn1c(SCc2c(F)cccc2F)nnc1-c1ccccn1	8.9µM*	-6%	-5%	13µM*	-6	-36%
Cc1cccc2sc(N(CCCN(C)C)C(=O)COc3ccccc3)nc12	?	/	29%	-15%	/	?
O=[N+]([O-])c1ccc(C=Nc2ccc(Cl)c([N+](=O)[O-])c2)s1	/	/	/	?	/	-14%[59 µM]
O=C1C2ON(c3ccccc3)C(c3ccncc3)C2C(=O)N1c1ccccc1 (stereo not given)	-6%	0%	25%	1%	0	47%[12.7 µM]
Cc1ccc(S(=O)(=O)N(C)c2cccc3cccnc23)cc1	-3%	/	/	/	/	/
COc1ccc(C2CC(=O)Oc3c(C(CCN4CCCC(C)C4)c4ccc(N(C)C)cc4)c(OC)cc(OC)c32)cc1 (stereo not given)	14µM*	-3%	14µM*	14µM*	9	-120%[59 µM]
CCOC(=O)C1=C(CN2CCN(c3ccc(OC)cc3)CC2)NC(=O)NC1c1ccc(Cl)cc1 (stereo not given)	13µM*	/	?	/	/	7.9µM*
Cc1cc(C)c(-c2csc(NC(=O)C3=COCCO3)n2)c(C)c1	-25%	5%	19%	-21%	6	?
O=C(N/N=C/c1ccc([N+](=O)[O-])cc1)c1cccs1	-35%	-12%	31%	-36%	-4	50µM*
NC(=O)c1nsc(C(=O)N(CC(=O)NC2CCCCC2)Cc2ccc(F)cc2)c1N	-9%	-7%	-3%	-4%	-1	4%
CCOC(=O)c1[nH]c2ccccc2c1NC(=O)c1ccc(OC)c(OC)c1	-15%	/	29%	3%	/	-5%[59 µM]
O=C(NCc1ccccc1)c1nc(-c2ccc(Cl)cc2)n2c1CCCCC2	22µM*	/	-5%	13µM*	/	14µM*
COC(=O)c1ccc(Oc2coc3cc(OCc4ccc([N+](=O)[O-])cc4)ccc3c2=O)cc1	-26%	-9%	9%	-23%	?	56µM*
Cc1ccc(OCC(=O)N2CCc3ccccc32)cc1	2%	-9%	56%	14%	-3	16%[59 µM]
COc1ccc(Cl)cc1NC(=O)CSc1nc2[nH]ncc2c(=O)[nH]1	/	-5%	/	/	-13	/
COc1ccc(C2=Nn3c(nnc3-c3ccc(OC)c(OC)c3)SC2)cc1	-21%	/	/	/	/	/
CCCOc1cccc(C2C(C(=O)c3ccc(C)o3)=C(O)C(=O)N2CCN2CCOCC2)c1 (stereo not given)	-1%	-4%	47%	-33%	-5	45µM*
Nc1ccccc1SCC(=O)Nc1ccc2c(c1)OCO2	-16%	?	19%	9%	-9	67%
Cc1nc(-n2nc(C)c(Cc3ccccc3Cl)c2C)sc1C(=O)N1CCC(C)CC1	-6%	/	35%	-13%	/	-1%[59 µM]
Nc1cc2c(cc1[N+](=O)[O-])OCCO2	-19%	4%	13%	-6%	-7	10%[59 µM]
Nc1nc(-c2ccc(Cl)cc2)c(N=Nc2ccc(S(=O)(=O)N3CCOCC3)cc2)s1	?	-3%	?	7.1µM*	6	?
SMILES	JMJD2A Tudor inh	PLK1 PBD inh	HP1b binding inh	BAZ2B inh	PI5P4K alpha inh	G9a block
O=C(NC(=S)N1CCCc2ccccc21)c1ccco1	-22%	-28%	19%	?	-2	45µM*
COc1ccccc1CNC(=O)[C@H](Cc1c[nH]c2ccccc12)NC(=O)[C@@H]1Cc2ccccc2CN1	-27%	-7%	26%	?	-5	13µM*
COc1ccc2ccccc2c1CNC(C)CCc1ccccc1 (stereo not given)	79µM*	-10%	-1%	-15%	1	/
O=C(Cc1ccc(Br)cc1)N1CCOCC1	-9%	-13%	23%	-8%	1	79µM*
COc1cc(C(c2nnnn2C(C)(C)C)N2CCN(c3nc4ccccc4s3)CC2)ccc1O (stereo not given)	?	-24%	?	?	-6	2.2µM*
CCCOc1cccc(C(=O)N(Cc2cc(OC)c(OC)c(OC)c2)C2CCS(=O)(=O)C2)c1 (stereo not given)	-10%	/	24%	-10%	/	3%[59 µM]
O=c1nc2s/c(=C\c3ccco3)c(=O)n2nc1Cc1ccc(F)cc1	56µM*	-23%	?	22µM*	-56*	?
COc1ccc(OC)c(Cc2nnc(CCC(=O)NC(C3CC3)C3CC3)o2)c1	-18%	-15%	6%	-3%	0	18%
O=C(CNS(=O)(=O)c1ccccc1)OCC(=O)c1ccc([N+](=O)[O-])cc1	?	-18%	37%	-26%	?	7.1µM*
COc1ccccc1CNC(=O)c1ccc(-c2nc(CS(=O)(=O)c3ccc(C)cc3)c(C)o2)cc1	-2%	/	31%	-16%	/	-29%[59 µM]
Cc1ccc(S(=O)(=O)N/N=C2/CCCCC2C2CCCCC2)cc1[N+](=O)[O-] (stereo not given)	28µM*	24µM*	?	-2%	-11	?
Cc1c(C(=O)NCc2cccnc2)sc2nc(-c3ccc(F)cc3)cn12	-11%	-5%	54%	-38%	-2	45µM*
COc1cccc(NC(=O)CCN2CCN(c3ccccc3F)CC2)c1	-26%	1%	28%	2%	1	10%[59 µM]
O=C(Oc1coc(CSc2ncccn2)cc1=O)c1ccco1	-8%	-12%	43%	/	0	-7%
Cc1cn2c(=O)c(S(=O)(=O)NCc3ccccc3Cl)c(C)nc2s1	-3%	/	17%	-11%	/	-7%[59 µM]
COc1ccc(/C=C/C(=O)NCCN2CCOCC2)cc1OC	?	17µM*	22%	-31%	9	?
